Some test systems named below: NCI-H23 lung; NCI-H226 lung; HOP-62 NSCLC; NCI-H460 lung; HOP-92 NSCLC; NCI-H522 lung; A549/ATCC NSCLC; 786-0 renal; COLO 205 colon.
What all share (experiment): NCI-60 one-dose screen, 48 h (100 = growth as untreated, 0 = no growth, -100 = all killed)
Settings in all cases: 10 µM unless noted

Several values for one entry are separate records, joined by “and”; a condition that tells them apart may be missing. Equal values may be shown once. Compounds without any hit were thinned out: in the full panel of roughly 83,000, 20% have a hit.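 Negative percent growth values reflect cell death: -40 means 40% of the cells present at the start died, and -100 means all died.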 Activity calls are given as the source filed them. How the source made its calls: active means growth percent below 10; inactive means the rest.

For the compound `Clc1nccc2c(-c3csc(-c4c[nH]c5ccc(Br)cc45)n3)c[nH]c12`, the growth in the assay with NCI-H23 lung is 31.9% (inactive); with NCI-H226 lung it was 33.6% (inactive); in the assay with HOP-62 NSCLC it was 7.78% (active); in the assay with NCI-H460 lung, -5.23% (active); in the assay on HOP-92 NSCLC, 6.84% (active); in the assay on NCI-H522 lung it was 1.55% (active). Also, the figures for the growth in the assay with A549/ATCC NSCLC, in the assay on 786-0 renal and in the assay on COLO 205 colon were 15.1% (inactive), -68.2% (active) and 7.99% (active), respectively.
For `CCN(c1cc(-c2ccc(CN3CCC(/C=C/S(=O)(=O)c4ccccc4)CC3)cc2)cc(C(=O)NCc2c(C)cc(C)[nH]c2=O)c1C)C1CCOCC1`, the growth with NCI-H23 lung is 81.4% (inactive); in the assay on NCI-H226 lung, 78.3% (inactive); with HOP-62 NSCLC, 82.8% (inactive); in the assay with NCI-H460 lung, 83.8% (inactive); in the assay on HOP-92 NSCLC, 24.3% (inactive); in the assay with NCI-H522 lung it was 77.7% (inactive). For the same compound, the growth is 66.1% (inactive) in the assay on A549/ATCC NSCLC, 71.1% (inactive) in the assay on 786-0 renal and 99.8% (inactive) with COLO 205 colon.
`COc1ccc(-c2cc(-c3cc(OC)c(OC)c(OC)c3)c(C#N)c(=O)n2CCCCC(=O)O)cc1`: the growth was 96.7% (inactive) in the assay with NCI-H23 lung; 104% (inactive) in the assay on NCI-H226 lung; 96.8% (inactive) with HOP-62 NSCLC; 96% (inactive) in the assay with NCI-H460 lung; 93.6% (inactive) in the assay with HOP-92 NSCLC; 87.3% (inactive) in the assay with NCI-H522 lung. The growth in the assay with A549/ATCC NSCLC was 93.9% (inactive); with 786-0 renal it was 97.5% (inactive); in the assay with COLO 205 colon it was 115% (inactive).
For `Clc1ccc(CNc2ccc3nc(CCC4CCCCC4)[nH]c3c2)cc1`, the growth in the assay on NCI-H23 lung is 66.4% (inactive); in the assay with NCI-H226 lung it was 71.4% (inactive); in the assay on HOP-62 NSCLC, 79% (inactive); in the assay on NCI-H460 lung it was 60.6% (inactive); with HOP-92 NSCLC, 28.8% (inactive); with NCI-H522 lung, 54.8% (inactive). Moreover, the figures for the growth in the assay with A549/ATCC NSCLC, in the assay with 786-0 renal and with COLO 205 colon were 59.8% (inactive), 58.9% (inactive) and -63.3% (active), respectively.
With `COc1ccc(-c2cc(-c3cccnc3)nc3sc4c(Cl)nnnc4c23)cc1OC`, the growth is 91.3% (inactive) in the assay on NCI-H23 lung; 84.4% (inactive) with NCI-H226 lung; 98.4% (inactive) in the assay with HOP-62 NSCLC; 102% (inactive) with NCI-H460 lung; 106% (inactive) in the assay on HOP-92 NSCLC; 47.4% (inactive) with NCI-H522 lung. The growth in the assay with A549/ATCC NSCLC is 93.6% (inactive); in the assay with 786-0 renal, 109% (inactive); in the assay on COLO 205 colon it was 42% (inactive).
In the case of `CN1CCN(Cc2ccc(NC(=O)c3nc4ccc5[nH]ncc5c4c4c3CCCC4)cc2C(F)(F)F)CC1`, the growth in the assay on NCI-H23 lung is -21.9% (active); in the assay with NCI-H226 lung it was 73.4% (inactive); with HOP-62 NSCLC, -75.9% (active); with NCI-H460 lung, -58.6% (active); in the assay with HOP-92 NSCLC, -79.9% (active); in the assay with NCI-H522 lung it was -70.7% (active). Further, the growth is -83.1% (active) with A549/ATCC NSCLC, -85.4% (active) in the assay on 786-0 renal and -86.8% (active) in the assay with COLO 205 colon.
Consider `CSc1nnc(-c2cc3c([nH]c4ccccc43)c(-c3cccc(O)c3)n2)n1-c1ccc(C)cc1`, for which the growth is 70.9% (inactive) in the assay with NCI-H23 lung; 57.6% (inactive) with NCI-H226 lung; 44.9% (inactive) in the assay with HOP-62 NSCLC; 11.4% (inactive) in the assay with NCI-H460 lung; 21.3% (inactive) in the assay with HOP-92 NSCLC; -2.1% (active) in the assay with NCI-H522 lung. Besides, the values for the growth in the assay on A549/ATCC NSCLC, in the assay on 786-0 renal and with COLO 205 colon were 29.4% (inactive), 37.8% (inactive) and 76.5% (inactive), respectively.
As to `C=C[C@]1(C)C=C2CC[C@@H]3C(C)(C)C(=O)CC[C@@]3(C)[C@@H]2CC1`, the growth was 104% (inactive) in the assay with NCI-H23 lung; 126% (inactive) in the assay on NCI-H226 lung; 105% (inactive) in the assay with HOP-62 NSCLC; 109% (inactive) with NCI-H460 lung; 97.7% (inactive) in the assay with HOP-92 NSCLC; 94.6% (inactive) with NCI-H522 lung. For the same compound, the figures for the growth with A549/ATCC NSCLC, with 786-0 renal and with COLO 205 colon were 101% (inactive), 98.6% (inactive) and 116% (inactive), respectively.
For the compound `C=CCN1C=CC(=O)[C@H](O[Si](C)(C)C(C)(C)C)[C@@H]1/C=C/c1ccccc1`, the growth with NCI-H23 lung was -71.6% [100 µM] (active); with NCI-H226 lung it was -65.3% [100 µM] (active); in the assay with HOP-62 NSCLC, -88.9% [100 µM] (active); with NCI-H460 lung, -49.3% [100 µM] (active); in the assay with HOP-92 NSCLC, -89.7% [100 µM] (active); in the assay with NCI-H522 lung, -39.1% [100 µM] (active). Also, the figures for the growth in the assay with 786-0 renal and with COLO 205 colon were -88.2% [100 µM] (active) and -64% [100 µM] (active), respectively.
For `O=C1c2cccc3cccc(c23)C(=O)N1N1C(=O)c2cccc3c(N4CCNCC4)ccc(c23)C1=O`, the growth in the assay with NCI-H23 lung was 92.2% (inactive); with NCI-H226 lung, 98.6% (inactive); in the assay on HOP-62 NSCLC, 88.9% (inactive); in the assay on NCI-H460 lung, 72.4% (inactive); in the assay on HOP-92 NSCLC, 78.2% (inactive); in the assay on NCI-H522 lung it was 93.8% (inactive). In addition, the growth was 89.9% (inactive) in the assay on A549/ATCC NSCLC, 73.7% (inactive) in the assay with 786-0 renal and 95.2% (inactive) in the assay on COLO 205 colon.
As for `O=Nc1c(O)ccc2ccccc12`, the growth with NCI-H23 lung was 89.7% (inactive); in the assay with NCI-H226 lung, 93.2% (inactive) and 97.4% (inactive); in the assay with HOP-62 NSCLC it was 117% (inactive) and 101% (inactive); in the assay with NCI-H460 lung it was 96.4% (inactive) and 106% (inactive); with HOP-92 NSCLC it was 66% (inactive) and 87.1% (inactive); in the assay on NCI-H522 lung, 41.8% (inactive) and 86.2% (inactive). The growth with A549/ATCC NSCLC is 72.2% (inactive) and 100% (inactive); in the assay on 786-0 renal, 92.1% (inactive) and 104% (inactive); in the assay with COLO 205 colon, 71.1% (inactive) and 110% (inactive).
On to `CCN1C(=O)/C(=c2\sc3n(c2=O)C2C(NN=3)N(CC)C(=O)N2CC)c2ccccc21` (configuration not stated), for which the growth was 34.5% (inactive) in the assay on NCI-H23 lung; 103% (inactive) in the assay with NCI-H226 lung; 32.1% (inactive) in the assay on HOP-62 NSCLC; 4.65% (active) in the assay on NCI-H460 lung; 39.2% (inactive) in the assay on HOP-92 NSCLC; 19.9% (inactive) with NCI-H522 lung. The values for the growth with A549/ATCC NSCLC, in the assay on 786-0 renal and in the assay with COLO 205 colon were 32.8% (inactive), 30.9% (inactive) and -11.5% (active), respectively.

The values are drawn from PubChem BioAssay (NCI).
